# In the library only some 2.3% were active in any assay of this set; here they are far more common.
# TRPV1 PAM: enhances activation of the human vanilloid receptor TRPV1 | potentiation, % at 8.33 µM | TRPV1-expressing cells, Fluo-8 calcium influx, capsaicin EC20 potentiation | 320,000 compounds, 0.02% hits | Q8NER1; in the data active means potentiation above about 80%; inconclusive means between about 30% and that limit; further: 0% is about no effect
#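 Cells expressing TRPV1 were dye-loaded with Fluo-8 and read kinetically: 10 s baseline, 3 min after compound (agonist portion), then 2 min after EC20 capsaicin (allosteric enhancer portion). Calcium-bound dye fluorescence at 480/520 nm.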
# ELG1 DNA repair: inhibitors of ELG1-dependent DNA repair in HEK293T cells; AID 504467; HEK293T ELG1-luciferase reporter, luminescence, 16 h; DNA damage induced by 5-fluorouridine; Potency, µM (highest dose often 46.1 µM), without a hit: at the highest dose activity change, negative = inhibition, actives largely listed as inhibitors; 330,000 compounds, 2.3% hits; further: potency means the concentration at half of the fitted maximal effect; on the % scale 0 is the no-effect control and ±100 the full control effect; nearly all actives have a fitted effect of over 55% in size
#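 Step one: seed 2,000 cells per well. Step two: pin-transfer compound or DMSO alongside 5-fluorouridine. Step three: incubate 16 hr, 37 °C, 5% CO2. Step four: add ONE-Glo, wait 30 min, read luminescence.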
# TRPV1 ag: human TRPV1 agonism. TRPV1-expressing cells, Fluo-8 calcium influx, agonist mode. activation, % at 8.33 µM. 320,000 compounds, 0.19% hits; in the data active means activation above about 80%; inconclusive means between about 30% and that limit; further: 0% is about no effect
#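 Cells expressing TRPV1 were dye-loaded with Fluo-8 and read kinetically: 10 s baseline, 3 min after compound (agonist portion), then 2 min after EC20 capsaicin (allosteric enhancer portion). Calcium-bound dye fluorescence at 480/520 nm.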
# Giardia killer: kills Giardia lamblia; Giardia lamblia trophozoite viability; activity change, % at 7.66 µM, hits read low; 340,000 compounds, 0.15% hits; in the data active means activity change below about -80%; inconclusive means between about -30% and that limit;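 further: parasites exposed to compound for two days anaerobically before the ATP read; on the % scale 0 is the no-effect control and ±100 the full control effect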
#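 Viability, read as ATP luminescence: trophozoites at 100 cells/well, compound added, 48 hrs anaerobic at 37 deg C, then 15-30 min room-temperature development before reading.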
# FUS yeast rescue: FUS proteinopathy suppression in yeast; 390,000 compounds, 0.24% hits; S. cerevisiae FUS-expressing, growth rescue, OD600, 24 h; Potency, µM (top dose mostly 76.6 µM), hits mostly activators;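 further: potency means the concentration at half of the fitted maximal effect; plate controls were DMSO vehicle for no effect and reference control for full effect; nearly all actives have a fitted effect of over 55% in size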
#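 Absorbance at 600 nm, taken 24hr after compound addition, measured rescue of FUS-yeast growth at 30C. Induction used 2% galactose with seeding at OD 0.005. Controls: CP55940 from 92uM final, DMSO only.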
# * marks the source's active call; other numbers are inactive results; i = inactive; u = inconclusive; x = not tested or not shown. Unless noted, the call rests on the fitted dose curve; in most records, active means well fitted curve in the direction sought with a large enough effect; inconclusive means small, poorly fitted or top-dose-only effect, or another doubt; inactive means no such curve, though single readings can be large; an effect the other way counts as inactive or inconclusive.
SMILES,TRPV1 PAM,ELG1 DNA repair,TRPV1 ag,Giardia killer,FUS yeast rescue
COc1ccc(C(=O)NCC2(c3ccc(OC)c(OC)c3)CCCC2)cc1OC,x,x,x,x,i
CCOC(=O)CCCc1ccc(/C(C)=N/NC(N)=S)cc1,-2.5,9.2µM*,-2.7,-11.9,i
CCOC(=O)c1ccc(NC(=O)c2cc3c(s2)CCC3)cc1,-11.9,1.1%,106.2*,18.4,i
COc1cc(Cl)c(NC(=O)c2cc3ccccn3n2)c(OC)c1,x,x,x,x,i
O=C(CSCc1ccccc1)N/N=C/c1ccc(OCC(=O)N2CCCCC2)cc1,20.5,-19.6%,1.2,-5.4,x
O=C(Nc1ccccc1F)c1oc2ccccc2c1NC(=O)c1c(F)cccc1F,x,x,x,x,i
COC(=O)C1CN(Cc2ccccc2)CCS(=O)(=O)N1Cc1cn(Cc2ccc(F)cc2)nn1 (stereo not drawn),x,x,x,x,i
Cc1noc(C)c1CSc1nc2sc3c(c2c(=O)n1C)CCCC3,-5.8,23.1µM*,11.4,1.1,i
CCOC(=O)N1CCN(C(=O)c2ccc(Cn3c(=S)[nH]c4cc5c(cc4c3=O)OCO5)cc2)CC1,-12.0,23.1µM*,0.4,20.9,i
CC(C)COCc1ccc(O)c2ncccc12,4.5,20.6µM*,0.4,2.9,i
C=C(C)Cc1c(C)c(C#N)c2[nH]c3ccccc3n2c1=O,-10.8,20.6µM*,19.3,3.1,i
O=C(OCc1cn(Cc2ccccc2F)nn1)N1CCCC1,x,x,x,x,i
CCN(CC)S(=O)(=O)c1ccc2[nH]cc(C(=O)NCCN3CCCCCC3)c(=O)c2c1,3.6,20.4%,-0.2,-0.1,x
CC(C)CNS(=O)(=O)c1ccc(CCC(=O)N2CCN(c3ccc(F)cc3)CC2)cc1,-4.0,11.6µM*,6.9,-20.6,i
COc1cc(OC)c(C(=O)N(Cc2ccco2)Cc2cccs2)cc1OC,9.9,x,-0.6,16.1,x
Cc1ccc(NC(=O)CN2C(=O)S/C(=C/c3ccc(O)c([N+](=O)[O-])c3)C2=O)cc1C,3.4,3.7%,-0.4,-82.0*,i
O=C(Nc1cccnc1)c1sc(Nc2ccccc2)nc1-c1ccccc1,-7.1,u,16.5,0.8,x
Cc1cccc(N(C)C(=O)Cc2c(C(=O)O)[nH]c3ccccc23)c1,x,x,x,x,i
CCCC12CN3CC(C)(CN(C1)C3c1ccc(CC)cc1)C2=O (stereo not drawn),x,x,x,x,i
CCOc1cc(N2CCOCC2)c(OCC)cc1NC(=O)c1ccc(OC)cc1,u,u,-1.6,1.9,i
O=C(Nc1ccc(F)cc1)C(c1cc2ccccc2o1)N1CCN(C(=O)c2ccco2)CC1 (stereo not drawn),x,x,x,x,22.4µM*
CCCCn1c(NC(=O)c2ccccc2)c(C#N)c2nc3ccccc3nc21,-15.6,8.2µM*,u,6.7,i
O=C(CCCCn1c(=O)[nH]c2ccsc2c1=O)N1CCN(c2cccc(Cl)c2)CC1,x,x,x,x,i
O=[N+]([O-])c1cc(O)c2ncccc2c1,9.3,2.59µM*,-1.6,0.7,i
COc1ccc(S(=O)(=O)N(C)C[C@H]2Oc3ccc(NC(=O)Cc4ccccc4)cc3C(=O)N([C@H](C)CO)C[C@@H]2C)cc1,x,u,x,-2.2,28.2µM*
SMILES,TRPV1 PAM,ELG1 DNA repair,TRPV1 ag,Giardia killer,FUS yeast rescue
CC(=O)Nc1ccc(-c2csc(N/N=C(/C)c3ccccc3)n2)cc1,-7.9,20.6µM*,1.2,u,i
O=C(CCCn1c(=S)[nH]c2cc3c(cc2c1=O)OCO3)N1CCN(C2CCCCC2)CC1,11.1,-1.2%,0.6,-1.4,i
COc1ccc(OC)c(-c2cc(C(=O)Nc3cc(C)n(Cc4ccc(Cl)cc4)n3)no2)c1,-1.4,20.6µM*,5.0,23.9,i
O=C(c1cc(-c2ccc(Cl)cc2Cl)on1)N1CCOCC1,-1.2,u,83.4*,-23.7,i
N#Cc1ccccc1NC(=O)COc1ccccc1C(=O)Nc1ccccc1,x,20.6µM*,x,-0.9,i
CC(=O)n1cc([C@H]2C=C(C(=O)NCc3ccccc3)O[C@@H](OCc3ccc(CO)cc3)C2)c2ccccc21,10.0,u,9.0,10.0,25.1µM*
Cc1cccc(C)c1NC(=O)C1(C)CN(S(C)(=O)=O)CC(=O)N1Cc1cccc(F)c1 (stereo not drawn),x,x,x,x,i
Cc1c(Cc2ccccc2)sc(NC(=O)c2ccco2)c1C(N)=O,25.8,2.7%,0.7,8.0,i
CCOC(=O)C1=C(C)NC(C)=C(C(=O)OCC)C1C(=O)OCC(=O)NCc1ccccc1OC,x,11.6µM*,x,-18.0,i
Cc1ccc(C)c(NC(=O)CSc2c3c(nc4ccc(Cl)cc24)CCCC3)c1,x,x,x,x,i
COc1ccc(OC)c(NC(=O)c2nnn(Cc3ccc(Br)cc3F)c2N)c1,u,20.6µM*,6.6,13.5,i
CCn1c(=O)c2cc(C(=O)NCc3ccc(F)cc3Cl)sc2c2ccccc21,x,x,x,x,i
CC(=O)Nc1ccc(NC(=O)c2cc(-c3cc(C)cc(C)c3O)n[nH]2)cc1,10.8,23.1µM*,-4.7,16.1,i
Cc1cc([N+](=O)[O-])cc(/C=N\NC(=O)C2COc3ccccc3O2)c1O (stereo not drawn),2.4,20.6µM*,-1.8,7.6,i
O=C1/C(=C\c2cc([N+](=O)[O-])ccc2O)SC(=S)N1Cc1ccc(Cl)cc1,u,18.3µM*,u,-9.3,i
Cc1ccc2nc(-c3ccc(Cl)c(NC(=O)c4ccc5c(c4)OCCO5)c3)oc2c1,x,x,x,x,i
CCc1ccccc1NC(=O)Cn1c(C(=O)OC)cc2oc(C)cc21,x,x,x,x,i
Cc1cccc2sc(NC(=O)C3CCN(C(=O)c4ccco4)CC3)nc12,4.3,13µM*,6.5,-23.0,i
O=C(Nc1nc2nc(-c3ccccc3)cc(-c3ccccc3)n2n1)c1ccco1,-7.0,8.2µM*,u,7.7,u
CCc1ccc(CNC(=O)CCSCc2ccccc2F)cc1,x,x,x,x,i
Nc1nc(CSc2nnnn2-c2ccccc2)nc(N2CCCc3ccccc32)n1,-2.5,16.4µM*,22.2,3.1,u
O=C1C2=C(C(=O)c3ccccc31)C1O[C@](CCCCN3C(=O)c4ccccc4C3=O)(Cc3c1ccc1ccccc31)O2,i,x,i,x,x
O=C(Nc1ccc(N2CCOCC2)cc1)c1ccc(Cl)nc1,-0.5,u,1.1,5.9,i
CCOc1ccc(C(=O)Nc2cccc(C(=O)OCc3cc(=O)n4cc(C)sc4n3)c2)cc1,x,x,x,x,i

# High-throughput results (PubChem BioAssay)
